Laboratory results: PMC13494018
A number with no mark means an inactive call. The rule behind the calls is not given here.

B1: design_604_3e0b3014-b333-46f1-8adc-d7f0bf8048fa_1534_dldesign_0_cycle1_af2pred (protein)
chain: KTEAIQKFADTLSEIIKLAAEAGKKSGKTAEYQALIEGALSGDFETAVKNAKEAAKLAKKDDPELGKKIEEAAKKLAEYAKKVLES
B2: design_604_3e0b3014-b333-46f1-8adc-d7f0bf8048fa_2472_dldesign_0_cycle1_af2pred (protein)
chain: EEEKKLTDEAIKEAKKLFAKAGAEEDAKEVAEKARKEGVSAGLSKALSLAEYYKAEGNEKKAEAAEKAAEALADALIKIRKAKRE
B3: design_604_3e0b3014-b333-46f1-8adc-d7f0bf8048fa_1498_dldesign_0_cycle1_af2pred (protein)
chain: SEKEKEEEERKKLAEEERAAAKAALAAAKAAAQKGDVAAAIAAAQEARIHASAYAQYLKTEEAKKERDAIVAAAKAAVAAAKAA
B4: design_605_6ebdab39-eaab-4492-afcb-164e20c3b25e_2_dldesign_0_cycle1_af2pred (protein)
chain: SAVKEEAKKIIDEALDAGFEDPEKGRALAEEAYKLLASVPELAALGEEALKKVNAIIDRFEEATKKAEESRK
B5: design_604_3e0b3014-b333-46f1-8adc-d7f0bf8048fa_2138_dldesign_0_cycle1_af2pred (protein)
chain: GEELIKRAEEVIERAEKVRKEDPSLAKEANEAISTAEQAKQAAENAVKAAADPEKAKEFKEAAEKYLEKAEKRVEELEKKVKE
B6: design_604_3e0b3014-b333-46f1-8adc-d7f0bf8048fa_2206_dldesign_0_cycle1_af2pred (protein)
chain: NELEKLKEEIKKEGEKKLKEVEEKYKEAKKLLKEDKEKGLKLLAETAGKAYEYAAEFEVLSKKVPEAAEYAKKLRAKAKEIRKLAEEA
B7: design_604_3e0b3014-b333-46f1-8adc-d7f0bf8048fa_2314_dldesign_0_cycle1_af2pred (protein)
chain: EKEKRKEAIEKAEKVSTRIAKDIDTPEAKKIEELTKEAAEKALENVDNPEEVVKIMKEAAEEAAKDPEMEAVALVWKNAADFIK
B8: design_604_3e0b3014-b333-46f1-8adc-d7f0bf8048fa_2182_dldesign_0_cycle1_af2pred (protein)
chain: EEEEKKQKAVEKAKEAAKRLKEVYEKAPEELKPIVKDALDKVEAYAELAELNDAEIAEKAAKRAEKIAEEAIKKVE
B9: design_604_3e0b3014-b333-46f1-8adc-d7f0bf8048fa_1413_dldesign_0_cycle1_af2pred (protein)
chain: EEEKEKRAEEKRKEIEELAKLAAENKEKGEKAVEKAKELVEKADEEEAPALAKALSRLVAAAYAVDEEVADKAFEAYALAWKKAQ
B10: design_604_3e0b3014-b333-46f1-8adc-d7f0bf8048fa_1248_dldesign_0_cycle1_af2pred (protein)
chain: NAYEEAKKAVDEMEKAMKALAKADPSLADEMKDKIATARKRLEAAKTDEEYKKVAEEAKKAKAAAQSILDALKKN
B11: design_604_3e0b3014-b333-46f1-8adc-d7f0bf8048fa_1827_dldesign_0_cycle1_af2pred (protein)
chain: MTHEEINAASYALRALTRAARDVPEAAAEFEAQIDFLMSGSIEEGVEKVIALAEKYRDRLSPEALALFEKAKEYLEKAK
B12: design_604_3e0b3014-b333-46f1-8adc-d7f0bf8048fa_1621_dldesign_0_cycle1_af2pred (protein)
chain: MEAEKRNEEYAKEVEELYKKVLDGDIEEDKEALKKAEKLLEEAEADPEMKEEVLKGLRAAVRMAKASIEAEEKR
B13: design_605_6ebdab39-eaab-4492-afcb-164e20c3b25e_16_dldesign_0_cycle1_af2pred (protein)
chain: AAAAHAKAVAEAKEEMKETIKEEAKKAKEKNEEAGKESLEFGKELLEFFEKSMEKVKDPKEAKKGGERGKKIIKKNAEAITKAIT
B14: design_604_3e0b3014-b333-46f1-8adc-d7f0bf8048fa_1397_dldesign_0_cycle1_af2pred (protein)
chain: SENELTEEAVSLAARVSKRANELGKKTGSEELLKLSEEAKELRDKIVDDPSTAEEALKKVKELEKRIEELTAA
B15: design_604_3e0b3014-b333-46f1-8adc-d7f0bf8048fa_1627_dldesign_0_cycle1_af2pred (protein)
chain: ENLEKAKAADEKAKKFEDKAKEYEAKGKAEGKKYLYKAAAYYYAAAHAYNVAAKYYEKEGKAEEAAAAKAKAKEAEAKGNELAAK
B16: design_604_3e0b3014-b333-46f1-8adc-d7f0bf8048fa_1927_dldesign_0_cycle1_af2pred (protein)
chain: LVEEAKKIAEEKAEEMKKAMEKAEKEGKEAMKKAKEKFKKLRAELKKLYEEYKKKDPEAAKKLAEGAHKMYEYMNEAEHKL
B17: design_604_3e0b3014-b333-46f1-8adc-d7f0bf8048fa_1949_dldesign_0_cycle1_af2pred (protein)
chain: AEKYKKKMAEAAHLYADLAMEGKPEEGEKEADAIIEKALKEGKAAGDGEAAEAAAKEARATMEYLKKTMEEADKRNK
B18: design_604_3e0b3014-b333-46f1-8adc-d7f0bf8048fa_1571_dldesign_0_cycle1_af2pred (protein)
chain: DPKQLLSDARDQITELFFEAGKEAVPYNRKVVAALKAGDLDAALAAVEEFQKEYPEVGAKAKAVMDKAIAAAKAA
B19: design_604_3e0b3014-b333-46f1-8adc-d7f0bf8048fa_2199_dldesign_0_cycle1_af2pred (protein)
chain: DAAVKAEASKVAAEAYEVIAEIEKLDPEKGKELRKKLKEARKKAKEDPKAGLAALKEVLEESKKELEKLKKEEKEKE
B20: design_604_3e0b3014-b333-46f1-8adc-d7f0bf8048fa_1712_dldesign_0_cycle1_af2pred (protein)
chain: SEEGQKVLEKIEELRKEAEKFAKENKENGPKFARELAKKMRELAEKAKKEYGWNQEILNKASKVVHEARQLANEAEVEAKK
B21: design_604_3e0b3014-b333-46f1-8adc-d7f0bf8048fa_1344_dldesign_0_cycle1_af2pred (protein)
chain: KEKQKELLLESAVEEAEKAAKLLKDPELGKRLLTAVKAAKEDVSKAPEAAAVAREVGAKEPEASLEASAAAASLLSAYRIAKS
B22: design_604_3e0b3014-b333-46f1-8adc-d7f0bf8048fa_1221_dldesign_0_cycle1_af2pred (protein)
chain: AEMEERKAKGLEQAERLAERAKEAGKLNPEKAAELLGKAEAMLAKVRAMDNEAQWAEAAKEAAKLRELIAEAETEARRKKEEE
B23: design_604_3e0b3014-b333-46f1-8adc-d7f0bf8048fa_1994_dldesign_0_cycle1_af2pred (protein)
chain: DNKKTVEALSKVNRLGKEAGEAPKEETMKLVEEGVKYAKEEAKKLKDPDYKKYLIDRGKELEENAKKYLA
B24: design_604_3e0b3014-b333-46f1-8adc-d7f0bf8048fa_2008_dldesign_0_cycle1_af2pred (protein)
chain: SSLEEAKKAKELAEELKKKVKELAKEAKADPSKAAEAAKVAKAIGEEAKELGKKYPEAAKYADAVAEYALHAAEQLEKLA
B25: design_604_3e0b3014-b333-46f1-8adc-d7f0bf8048fa_2376_dldesign_0_cycle1_af2pred (protein)
chain: EEFEKAKKELKEAAEEAKKIDPEVGKEAKKIAEKATKVADSIIEKVGERAKPIATDILKNAKEKIKKLTEKRKKEKEA
B26: design_604_3e0b3014-b333-46f1-8adc-d7f0bf8048fa_2309_dldesign_0_cycle1_af2pred (protein)
chain: SHELLQQAIEELTAAEAEARRAAKIAEKKDKELAKKAKELAKKARELRKELIEKAKAGEATDEYIEEVLKKAKELEKEAKKILKEL
B27: design_604_3e0b3014-b333-46f1-8adc-d7f0bf8048fa_1261_dldesign_0_cycle1_af2pred (protein)
chain: EAEKAAKKAEEVGKKAVKEVKKAVEEGLPKEELSKVVHEEIQKITEASTEAARIAEEKAGKEAGEKVLKAGEEARKKLIAIAKE
B28: design_604_3e0b3014-b333-46f1-8adc-d7f0bf8048fa_1395_dldesign_0_cycle1_af2pred (protein)
chain: AEKEELIAKAKEIAAKSAEVAKEAKKLGKDAAEAETTAKEAQKTAEEAIKKAEAGEIDVETLKKLVSKAAGLYYEAKSYLEVVKKKKE
B29: design_604_3e0b3014-b333-46f1-8adc-d7f0bf8048fa_1332_dldesign_0_cycle1_af2pred (protein)
chain: EEVKEYLAKLSAEAYELLAEAEVLYKKTGSEKAKEAKELAKEALKELKEAGKLLEEDPEKAKEKAKIGEEKLKKAKEILEEIYKE
B30: design_604_3e0b3014-b333-46f1-8adc-d7f0bf8048fa_1604_dldesign_0_cycle1_af2pred (protein)
chain: MKDAEKLDEINKLSAEAGKLLKEAAKKDPSRKAELEAAAKEAAKKFDEAYDLFEKDPDAGLALAKEAYKEVKKLVEA
B31: design_604_3e0b3014-b333-46f1-8adc-d7f0bf8048fa_1387_dldesign_0_cycle1_af2pred (protein)
chain: ELDALVRAAIGEAVVFVLGPAAAPAAERIAAATPEEAKALLEEIAATQTPYQAAELLHTARAFAAYAETKYS
B32: design_604_3e0b3014-b333-46f1-8adc-d7f0bf8048fa_2312_dldesign_0_cycle1_af2pred (protein)
chain: MEEVEKLKKEAEKAAKEAEKAVERIKDPKTAKEALKEASKELAKLYELAAELEHLPEGKEAGKEVREKAKKLREEAKKAWAAQLAA
B33: design_605_6ebdab39-eaab-4492-afcb-164e20c3b25e_128_dldesign_0_cycle1_af2pred (protein)
chain: MEEKKAEEKKLKEKKEEAKEYLRRAKRAMGRAMVKGDEEAFELAEEAVYLAHLAIKDPKYIEEAKKKTEEAEKRVEA
B34: design_604_3e0b3014-b333-46f1-8adc-d7f0bf8048fa_1429_dldesign_0_cycle1_af2pred (protein)
chain: DKQVISNKAKAQAERAKQAAKNILKTGDASLAPKVKEIAKKAEKAAKEAEKAGDKESAKEAKKAAKEAKKAAKKVEE
B35: design_604_3e0b3014-b333-46f1-8adc-d7f0bf8048fa_1479_dldesign_0_cycle1_af2pred (protein)
chain: MEEEVKKAKEKIEKLEKAALKTIDILEESAKLGDDISGIKTAAKAAEKEFGKLAKEYPGAAAYAKEAEKKVVDYANKAIKAAKAAK
B36: design_604_3e0b3014-b333-46f1-8adc-d7f0bf8048fa_1973_dldesign_0_cycle1_af2pred (protein)
chain: MAEKEAKAKKLMAEGYSKVYEAAALARVDPEEGKKEWEEVVEKYTKELEKLDPEKGKELKEKAEKLLEKAL
B37: design_605_6ebdab39-eaab-4492-afcb-164e20c3b25e_50_dldesign_0_cycle1_af2pred (protein)
chain: DEKIEELREAILESAKSGGETVEEVAKLAKELGLTSAEVMLAALEAAEELPEKRELAREIGRRIAAAVLA
B38: design_604_3e0b3014-b333-46f1-8adc-d7f0bf8048fa_2086_dldesign_0_cycle1_af2pred (protein)
chain: SAAAEKNVALASGTFKRLLEFPEEEQVATIADSIRANPAAADYFAAAAKADKENGPKLKKVLDIAAAKVAAA

Biological target: VTCN1, Q7Z7D3
Sequence (Q7Z7D3 whole entry): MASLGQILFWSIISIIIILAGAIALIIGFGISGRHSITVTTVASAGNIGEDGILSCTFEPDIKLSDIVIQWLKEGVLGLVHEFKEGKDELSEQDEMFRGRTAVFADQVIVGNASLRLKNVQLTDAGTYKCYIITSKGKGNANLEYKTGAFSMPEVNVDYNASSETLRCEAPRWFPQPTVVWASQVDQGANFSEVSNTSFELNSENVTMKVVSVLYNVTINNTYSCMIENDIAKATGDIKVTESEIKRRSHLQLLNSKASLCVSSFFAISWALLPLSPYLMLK

Binder | binding in a display sort
B1 | not found
B2 | not found
B3 | not found
B4 | not found
B5 | not found
B6 | not found
B7 | not found
B8 | not found
B9 | not found
B10 | not found
B11 | not found
B12 | not found
B13 | not found
B14 | not found
B15 | not found
B16 | not found
B17 | not found
B18 | not found
B19 | not found

Binder | binding in a display sort
B20 | not found
B21 | not found
B22 | not found
B23 | not found
B24 | not found
B25 | not found
B26 | not found
B27 | not found
B28 | not found
B29 | not found
B30 | not found
B31 | not found
B32 | not found
B33 | not found
B34 | not found
B35 | not found
B36 | not found
B37 | not found
B38 | not found
